Experiment [1] has as its target Rap guanine nucleotide exchange factor 3 (Homo sapiens) (UniProt O95398). Description: Confirmatory qHTS for agonist of cAMP-regulated guanine nucleotide exchange factor 3 (EPAC1) (AID 1645881;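 further: EPAC1 catalysed release of BODIPY-GDP from Rap1B seen as fluorescence loss; 100% = effect of cAMP agonist control; nearly all actives have a fitted effect of over 75% in size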). (In qHTS, concentration-response curves come from the screen itself.)
Experiment [2] deals with Rap guanine nucleotide exchange factor 4 (Homo sapiens) (UniProt Q8WZA2). In words: Confirmatory qHTS for agonist of cAMP-regulated guanine nucleotide exchange factor 4 (EPAC2) (AID 1645884).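 Further: nucleotide exchange releases bodipy-GDP from Rap1 and this lowers its fluorescence; on the % scale 0 is the no-effect control and ±100 the full control effect; nearly all actives have a fitted effect of over 65% in size.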
Sequence of Rap guanine nucleotide exchange factor 4 (Homo sapiens) (Q8WZA2 whole entry, looked up): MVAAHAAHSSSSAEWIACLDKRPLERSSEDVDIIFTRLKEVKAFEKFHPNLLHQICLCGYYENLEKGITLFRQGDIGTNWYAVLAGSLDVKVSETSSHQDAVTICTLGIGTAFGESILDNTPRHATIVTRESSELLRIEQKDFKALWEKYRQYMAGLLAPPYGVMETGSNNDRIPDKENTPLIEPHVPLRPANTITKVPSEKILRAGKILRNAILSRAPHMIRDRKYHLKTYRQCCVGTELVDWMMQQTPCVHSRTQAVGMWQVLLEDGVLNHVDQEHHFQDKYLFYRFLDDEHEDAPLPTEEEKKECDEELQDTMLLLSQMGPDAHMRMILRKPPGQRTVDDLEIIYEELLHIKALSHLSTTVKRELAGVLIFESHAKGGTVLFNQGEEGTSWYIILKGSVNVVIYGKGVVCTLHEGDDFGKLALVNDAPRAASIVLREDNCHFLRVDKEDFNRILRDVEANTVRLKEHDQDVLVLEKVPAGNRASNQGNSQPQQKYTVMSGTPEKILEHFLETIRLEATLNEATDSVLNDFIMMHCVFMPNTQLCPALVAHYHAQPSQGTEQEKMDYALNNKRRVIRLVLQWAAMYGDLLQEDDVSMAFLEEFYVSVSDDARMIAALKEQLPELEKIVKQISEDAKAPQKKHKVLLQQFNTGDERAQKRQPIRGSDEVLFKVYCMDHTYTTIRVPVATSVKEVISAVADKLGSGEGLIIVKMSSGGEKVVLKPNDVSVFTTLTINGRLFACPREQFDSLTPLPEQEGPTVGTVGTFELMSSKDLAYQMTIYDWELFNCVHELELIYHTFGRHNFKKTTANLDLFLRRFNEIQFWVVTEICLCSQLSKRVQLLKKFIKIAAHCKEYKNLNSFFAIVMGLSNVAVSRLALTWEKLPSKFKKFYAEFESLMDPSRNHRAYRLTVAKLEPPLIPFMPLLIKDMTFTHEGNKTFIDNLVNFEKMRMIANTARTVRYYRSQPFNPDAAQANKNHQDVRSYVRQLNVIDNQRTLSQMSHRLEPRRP
For experiment [3] the target is unchanged. In words: Confirmatory qHTS for antagonist of cAMP-regulated guanine nucleotide exchange factor 4 (EPAC2) (AID 1645885). Further: nearly all actives have a fitted effect of over 25% in size. Further: potency means the concentration at half of the fitted maximal effect. On activity change, negative = inhibition: on the % scale 0 is the no-effect control and ±100 the full control effect.
Experiment [4] deals with Rap guanine nucleotide exchange factor 3 (Homo sapiens) (UniProt O95398). In words: Counterscreen qHTS for agonist of cAMP-regulated guanine nucleotide exchange factor 3 (EPAC1) (AID 1645889). Further: % of control where 0% means no effect; nearly all actives have a fitted effect of over 40% in size. The procedure, abridged:
(§1)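 Rap1B–BODIPY-GDP (250 nM) with 50 uM GDP; compounds pin-transferred to 9.74 nM–152 uM final (activator) or from 7.32 nM upwards (inhibitor). Fluorescence Ex/Em 480/540 nm read at 5 and 30 min, then after adding cAMP or buffer, at room temperature.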

Experiment [5] deals with Lysosomal acid glucosylceramidase (Homo sapiens) (UniProt P04062). In words: Glucocerebrosidase-p2 (AID 348; in the data active means potency below about 10 µM; further: potency means the concentration at half of the fitted maximal effect). To be noted: purified GBA, blue fluorogenic substrate, 40 min. The procedure, abridged:
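Compounds titrated from 0.6 nM upwards against 0.2 nM enzyme in pH 5.9 citric acid/KH2PO4, taurocholate, tween-20; blue fluorogenic substrate 80 uM, 40 min room temperature, stopped and read Ex 365/Em 440 for AC50.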

Experiment [6] is described as follows: AP1 Signaling Pathway (AID 357; active means well fitted curve in either direction with a large enough effect, not every such curve was filed as active;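 further: ME-180 reporter cells stimulated with EGF at its EC50 level; on the % scale 0 is the no-effect control and ±100 the full control effect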). To be noted: ME-180 (cervical carcinoma) AP-1-bla reporter, EGF-induced, beta-lactamase ratio, 5 h; at 7.69 µM (top of the series) unless noted. The procedure, abridged:
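Beta-lactamase reporter under AP-1 response element, ME-180 background. Stimulus: EC50 EGF. Compound exposure 5 h, 37 °C. Detection: CCF4, 2.5 h RT, 460/530 nm. Values: AC50 from titration.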

The nature of experiment [7]: Stat Signaling Pathway (AID 446; active means well fitted curve in either direction with a large enough effect, not every such curve was filed as active;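 further: ME-180 cervical cancer cells given 40 pM IL-6 alongside compound; SIE-controlled beta-lactamase reporter measured as 460/530 nm FRET emission ratio; on the % scale 0 is the no-effect control and ±100 the full control effect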). The procedure, abridged:
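ME-180 cells carrying a SIE-driven beta-lactamase reporter are stimulated with 40 pM IL-6 for 5 h at 37C in the presence of compound. The 460/530 nm FRET substrate ratio is read after 2.5 h at RT. Data are normalised to 300 pM IL-6 and to 125 nM JAK inhibitor controls.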

In experiment [8] the target is Glucocorticoid receptor (Homo sapiens) (UniProt P04150). Description: GR-GFP Redistribution (AID 450;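 active means compounds whose dose series gives a full or clear partial fitted curve of increased nuclear translocation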; further: potency means the concentration at half of the fitted maximal effect). The note with it: U2OS GR-GFP nuclear translocation, laser cytometry, 2 h.
Sequence of Glucocorticoid receptor (Homo sapiens) (P04150 whole entry, looked up, the tested form may be a part): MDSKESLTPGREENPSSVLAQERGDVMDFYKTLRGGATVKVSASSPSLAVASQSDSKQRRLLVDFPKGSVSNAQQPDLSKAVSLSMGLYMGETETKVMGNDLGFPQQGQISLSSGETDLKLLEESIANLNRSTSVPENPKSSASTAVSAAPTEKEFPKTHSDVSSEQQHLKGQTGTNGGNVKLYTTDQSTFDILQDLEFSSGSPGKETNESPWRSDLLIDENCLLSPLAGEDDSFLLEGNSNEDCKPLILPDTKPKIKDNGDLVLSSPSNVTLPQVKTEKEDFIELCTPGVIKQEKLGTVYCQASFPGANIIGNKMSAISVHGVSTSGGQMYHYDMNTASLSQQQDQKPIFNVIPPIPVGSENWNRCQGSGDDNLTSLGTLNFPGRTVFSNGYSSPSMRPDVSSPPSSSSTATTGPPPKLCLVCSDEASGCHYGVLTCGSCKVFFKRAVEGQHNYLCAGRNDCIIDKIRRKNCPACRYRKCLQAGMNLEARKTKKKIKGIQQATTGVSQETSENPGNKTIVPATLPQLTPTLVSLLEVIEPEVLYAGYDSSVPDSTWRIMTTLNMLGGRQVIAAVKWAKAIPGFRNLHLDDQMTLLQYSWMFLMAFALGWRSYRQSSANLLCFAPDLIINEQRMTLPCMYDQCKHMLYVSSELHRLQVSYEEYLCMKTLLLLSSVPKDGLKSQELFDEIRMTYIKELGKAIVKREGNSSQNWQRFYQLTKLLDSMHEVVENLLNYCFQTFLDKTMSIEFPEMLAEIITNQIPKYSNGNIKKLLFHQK
Experiment [9] has the same target. In words: GR-EFC Redistribution (AID 451; calls by dose curve; further: potency means the concentration at half of the fitted maximal effect). To be noted: CHO-K1 GR-EFC translocation, beta-gal luminescence, 2 h. The procedure, abridged: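 CHO-K1 cells expressing nuclear EA and GR-ED fragments of b-gal; compounds titrated up to 46 uM final, 2 h at 37 C. GR nuclear translocation read as complemented b-gal luminescence after 1 h RT detection.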
The target of experiment [10] is Mitogen-activated protein kinase 10 (Mus musculus) (UniProt Q61831). Description: JNK3 AlphaScreen Assay (AID 530; active means well fitted curve in either direction with a large enough effect, not every such curve was filed as active;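 further: kinase came from lysate of stimulated human HepG2 cells; signal reports phosphorylation of biotinylated GST-cJun 1-79 at Ser73 with 10 µM ATP; on the % scale 0 is the no-effect control and ±100 the full control effect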). The procedure, abridged:
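qHTS format: compounds tested as titrations against IL-1beta/TNF-alpha-activated HepG2 lysate JNK3 with biotin-GST-cJun substrate and 10 uM ATP at room temperature. Loss of anti-phospho-cJun AlphaScreen signal indicates inhibition.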

Experiment [11] has as its target 3',5'-cyclic-AMP phosphodiesterase 4B (Homo sapiens) (UniProt Q07343). In words: qHTS Assay for Inhibitors of PDE-IV (AID 607; active means well fitted activation curve with a large enough effect in the main read-out, with a control signal flat, not every such curve was filed as active; further: % of control where 0% means no effect). The procedure, abridged:
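HEK293 ACTOne cells with CNG channel (1000/well), endogenous PDE4; membrane potential dye, compounds up to 22.9 uM final. Fluorescence Ex 535/Em 590; RO 20-1724 (100 uM final) as reference.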

The target in experiment [12] is Cytochrome P450 3A4 (Homo sapiens) (UniProt P08684). In words: qHTS Assay for Activators of Cytochrome P450 3A4 (AID 885). Further: nearly all actives have a fitted effect of over 65% in size. The procedure, abridged:
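Human CYP3A4 (20 nM) with Luciferin-PPXE at 25 uM (its KM) in 200 mM KPO4; 10 min compound preincubation, then NADPH regeneration and 60 min reaction at RT. Luciferin read by luminescence; normalized to 57 uM ketoconazole full inhibition.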

The target in experiment [13] is Cytochrome P450 2C19 (Homo sapiens) (UniProt P33261). Description: qHTS Assay for Inhibitors and Substrates of Cytochrome P450 2C19 (AID 899). Further: potency means the concentration at half of the fitted maximal effect; nearly all actives have a fitted effect of over 60% in size. The procedure, abridged:
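Luminescent read-out of luciferin formed from Luciferin-H EGE (10uM, equal to KM). Enzyme 5nM in 50mM KPO4; compound added, 10 min at 37C, then NADPH regenerating system for 60 min at 37C. Full inhibition defined by 57uM ketoconazole.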

The target in experiment [14] is Rap guanine nucleotide exchange factor 3 (Homo sapiens) (UniProt O95398). In words: Counterscreen qHTS for antagonist of cAMP-regulated guanine nucleotide exchange factor 3 (EPAC1) (AID 1645888).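 Further: fluorescence loss as bound BODIPY-GDP is released from Rap1B; % of control where 0% means no effect.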 The procedure, abridged: as §1
Sequence of Rap guanine nucleotide exchange factor 3 (Homo sapiens) (O95398 whole entry, looked up): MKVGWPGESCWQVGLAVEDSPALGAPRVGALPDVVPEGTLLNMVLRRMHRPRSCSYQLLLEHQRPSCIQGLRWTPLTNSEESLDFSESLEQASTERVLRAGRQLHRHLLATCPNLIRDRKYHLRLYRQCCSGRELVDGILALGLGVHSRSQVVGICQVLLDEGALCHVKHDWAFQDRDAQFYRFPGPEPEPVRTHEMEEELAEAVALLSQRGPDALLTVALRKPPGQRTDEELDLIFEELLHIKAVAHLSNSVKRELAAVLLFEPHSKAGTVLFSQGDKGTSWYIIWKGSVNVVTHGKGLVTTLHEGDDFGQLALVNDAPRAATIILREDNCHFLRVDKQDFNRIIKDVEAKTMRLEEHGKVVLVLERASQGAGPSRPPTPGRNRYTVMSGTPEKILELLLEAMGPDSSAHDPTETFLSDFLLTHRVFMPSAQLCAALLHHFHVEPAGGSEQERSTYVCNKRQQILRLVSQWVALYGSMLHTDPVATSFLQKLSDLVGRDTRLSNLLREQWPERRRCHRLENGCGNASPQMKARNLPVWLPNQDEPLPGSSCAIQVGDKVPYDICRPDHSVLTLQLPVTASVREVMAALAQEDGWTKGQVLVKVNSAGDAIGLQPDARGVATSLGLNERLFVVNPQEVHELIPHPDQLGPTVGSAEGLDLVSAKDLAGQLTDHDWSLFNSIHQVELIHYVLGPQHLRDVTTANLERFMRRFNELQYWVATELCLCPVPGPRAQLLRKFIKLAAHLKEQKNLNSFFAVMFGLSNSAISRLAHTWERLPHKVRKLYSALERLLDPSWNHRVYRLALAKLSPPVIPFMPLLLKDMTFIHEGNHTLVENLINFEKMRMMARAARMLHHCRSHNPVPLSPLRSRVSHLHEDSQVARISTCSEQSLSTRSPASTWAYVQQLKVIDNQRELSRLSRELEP
In general terms: A counterscreen serves to expose hits that act by an unwanted route or on another target.

Experiment [15] is described as follows: Confirmation and Secondary Assay for Modulators of Hemoglobin Beta Chain Splicing at IVS2 654 locus (AID 910).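 Further: HeLa cells stably carrying EGFP split by mutant beta-globin IVS2-654 intron; % of control where 0% means no effect.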 The procedure, abridged: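 HeLa cells stably expressing EGFP interrupted by β-globin IVS2-654 intron, seeded overnight in Opti-MEM/2% FCS, then treated 2 days at 37 °C. Restored splicing read as total peak GFP intensity per well by laser scanning cytometry (488 nm excitation, 500–520 nm emission); 500 nM antisense PNA as control.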

Experiment [16] can be described thus: Confirmation and Secondary Assay for Modulators of Hemoglobin Beta Chain Splicing at IVS2 705 locus (AID 930).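 Further: HeLa cells stably expressing the EGFP-705 splicing reporter; GFP fluorescence per well restored by corrected splicing of the IVS2-705 intron in EGFP; % of control where 0% means no effect.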 The procedure, abridged: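 First, HeLa EGFP-705 cells are seeded at 500/well in Optimem with 2% FCS and left overnight. Next, compound or DMSO is added for 2 days. Finally wells are laser-scanned and total peak GFP intensity scored.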
For experiment [17], the target named is Cytochrome P450 1A2 (Homo sapiens) (UniProt P05177). In words: p450-cyp1a2 (AID 410; calls by dose curve; further: potency means the concentration at half of the fitted maximal effect). The procedure, abridged:
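Inhibition was calculated relative to 57 uM furafylline (full inhibition). The reaction used human CYP1A2 at 20nM with Luciferin-ME at its Km, 100uM, driven by an NADPH-regenerating system for 60 min at room temperature.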

Results on 22 compounds are retold here after PubChem BioAssay (NCATS).

Unmarked numbers belong to inactive results. Inconclusive results are not listed. Calls of active or inactive are those of the source. Unless noted, the call rests on the fitted dose curve; in most records, active means well fitted curve in the direction sought with a large enough effect; inconclusive means small, poorly fitted or top-dose-only effect, or another doubt; inactive means no such curve, though single readings can be large; an effect the other way counts as inactive or inconclusive.

Sequence of Cytochrome P450 3A4 (Homo sapiens) (P08684 whole entry, looked up): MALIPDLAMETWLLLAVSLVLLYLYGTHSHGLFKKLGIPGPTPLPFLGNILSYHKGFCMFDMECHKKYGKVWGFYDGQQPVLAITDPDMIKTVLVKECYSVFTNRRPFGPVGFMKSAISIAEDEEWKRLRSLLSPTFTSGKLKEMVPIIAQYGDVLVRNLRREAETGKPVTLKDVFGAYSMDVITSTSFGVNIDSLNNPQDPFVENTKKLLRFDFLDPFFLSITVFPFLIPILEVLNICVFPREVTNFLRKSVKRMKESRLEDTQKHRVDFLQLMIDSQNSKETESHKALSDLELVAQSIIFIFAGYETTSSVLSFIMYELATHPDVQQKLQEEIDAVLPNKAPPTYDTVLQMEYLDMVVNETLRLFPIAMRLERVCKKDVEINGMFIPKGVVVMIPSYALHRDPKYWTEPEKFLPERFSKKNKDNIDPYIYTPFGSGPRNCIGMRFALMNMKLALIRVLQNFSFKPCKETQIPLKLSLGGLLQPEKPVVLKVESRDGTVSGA
Sequence of 3',5'-cyclic-AMP phosphodiesterase 4B (Homo sapiens) (Q07343 whole entry, looked up): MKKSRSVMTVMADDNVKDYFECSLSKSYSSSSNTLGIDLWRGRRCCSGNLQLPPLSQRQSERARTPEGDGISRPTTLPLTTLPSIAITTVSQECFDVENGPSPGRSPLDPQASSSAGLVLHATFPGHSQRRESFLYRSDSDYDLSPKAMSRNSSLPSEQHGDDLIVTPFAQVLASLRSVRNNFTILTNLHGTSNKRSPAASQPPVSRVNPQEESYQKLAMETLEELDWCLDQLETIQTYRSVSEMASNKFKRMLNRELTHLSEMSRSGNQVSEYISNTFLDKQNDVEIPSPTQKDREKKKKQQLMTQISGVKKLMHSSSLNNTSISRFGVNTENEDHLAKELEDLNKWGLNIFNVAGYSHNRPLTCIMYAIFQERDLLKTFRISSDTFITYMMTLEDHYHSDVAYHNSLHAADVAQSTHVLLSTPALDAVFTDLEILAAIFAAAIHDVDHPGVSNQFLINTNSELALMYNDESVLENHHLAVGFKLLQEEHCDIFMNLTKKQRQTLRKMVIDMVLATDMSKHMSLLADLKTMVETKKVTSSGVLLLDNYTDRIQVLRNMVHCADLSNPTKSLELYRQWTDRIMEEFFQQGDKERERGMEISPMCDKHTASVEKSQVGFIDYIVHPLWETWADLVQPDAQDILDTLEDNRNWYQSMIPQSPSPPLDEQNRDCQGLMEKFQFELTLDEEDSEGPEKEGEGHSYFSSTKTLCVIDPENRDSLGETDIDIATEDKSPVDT
Sequence of Lysosomal acid glucosylceramidase (Homo sapiens) (P04062 whole entry, looked up): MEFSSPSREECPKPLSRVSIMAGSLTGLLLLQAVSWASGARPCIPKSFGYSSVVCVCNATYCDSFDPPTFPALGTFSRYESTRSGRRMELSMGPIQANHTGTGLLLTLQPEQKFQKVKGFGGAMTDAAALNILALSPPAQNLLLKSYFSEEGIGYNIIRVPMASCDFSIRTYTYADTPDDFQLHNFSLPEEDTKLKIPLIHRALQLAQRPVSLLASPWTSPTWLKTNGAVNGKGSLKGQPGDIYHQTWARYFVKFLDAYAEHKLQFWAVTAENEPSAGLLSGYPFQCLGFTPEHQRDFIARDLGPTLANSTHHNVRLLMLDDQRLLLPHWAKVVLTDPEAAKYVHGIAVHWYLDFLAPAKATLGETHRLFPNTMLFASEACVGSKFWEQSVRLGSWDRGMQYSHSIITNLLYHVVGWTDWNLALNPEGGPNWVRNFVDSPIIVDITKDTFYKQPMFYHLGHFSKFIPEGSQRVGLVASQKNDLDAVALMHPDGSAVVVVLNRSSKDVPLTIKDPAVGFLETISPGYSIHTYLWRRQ
Sequence of Cytochrome P450 1A2 (Homo sapiens) (P05177 whole entry, looked up): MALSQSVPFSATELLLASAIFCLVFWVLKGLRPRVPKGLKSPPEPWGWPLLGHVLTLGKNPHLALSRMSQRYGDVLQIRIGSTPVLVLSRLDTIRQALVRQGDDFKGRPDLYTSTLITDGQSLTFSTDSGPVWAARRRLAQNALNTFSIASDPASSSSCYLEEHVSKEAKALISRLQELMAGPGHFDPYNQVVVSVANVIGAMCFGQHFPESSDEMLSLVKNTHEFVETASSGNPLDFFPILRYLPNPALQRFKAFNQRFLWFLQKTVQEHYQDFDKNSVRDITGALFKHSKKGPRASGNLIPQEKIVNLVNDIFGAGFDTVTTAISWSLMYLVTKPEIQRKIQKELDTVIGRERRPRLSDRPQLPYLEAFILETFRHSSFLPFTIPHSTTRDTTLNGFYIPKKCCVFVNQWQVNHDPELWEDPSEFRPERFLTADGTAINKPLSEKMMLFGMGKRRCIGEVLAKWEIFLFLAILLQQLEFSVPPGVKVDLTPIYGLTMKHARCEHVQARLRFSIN

For `CCCCC[C@H](C)N1C[C@@H](COCc2ccccc2)Oc2cc(N3CC[C@@H](O)C3)ccc2S1(=O)=O`, the Potency result in experiment [1] and in experiment [3] was “inactive” throughout. For the same compound, the activation is 6.13% [at 17.1 µM, percent relative to cAMP agonist control] in experiment [2] and 5.17% [at 30.8 µM] in experiment [4].
Turning to `O=C(O)c1cc(NN=Nc2cccc([N+](=O)[O-])c2)cc([N+](=O)[O-])c1`, the Potency result in [1] and in experiment [3] was “inactive” each time. Besides, the activation was 1.11% [at 17.1 µM, percent relative to cAMP agonist control] in [2] and 8.61% [at 30.8 µM] in experiment [4].
As for `Cc1ccc(C(=O)Cc2ccccc2)c(O)c1`, the Potency result in experiment [1] and in [3] was “inactive” each time. Moreover, the activation in [2] was 0.272% [at 17.1 µM, percent relative to cAMP agonist control]; in [4] it was 23.4% [at 30.8 µM].
Turning to `C=CCn1c(SCC(=O)Nc2cc(Cl)ccc2C(=O)O)nc2sc(C)c(C)c2c1=O`, the Potency result in [1] and in experiment [3] was “inactive” each time. For the same compound, the activation is 10.1% [at 17.1 µM, percent relative to cAMP agonist control] in experiment [2] and 1.53% [at 30.8 µM] in experiment [4].
As for `O=C1NC(=S)S/C1=C\C=C\c1ccc([N+](=O)[O-])o1`, the Potency entry in experiment [1], in experiment [2], in experiment [3] and in [4] was “inactive” in each case.
Take `O=C(CSc1nccn1Cc1ccc(Cl)cc1)Nc1ccc2c(c1)OCO2`: the Potency entry in experiment [1], in experiment [2], in [3] and in [4] was “inactive” in each case.
As to `Cc1cc(-c2ccc(/C=N/n3cnnc3)o2)ccc1Cl`, the Potency result in [1], in experiment [2], in experiment [3] and in experiment [4] was “inactive” throughout.
Consider `COc1ccc(C2CC(=O)c3c(O)cc(O)cc3O2)c(CC=C(C)C)c1OC` (stereo not drawn), for which the Potency entry in [1], in experiment [2] and in experiment [4] was “inactive” throughout. Moreover, in experiment [3], the Potency is 67.5 µM (active).
As to `Nc1nc(N)c(-c2cccc(C(F)(F)F)c2)c(Cc2cccc(C(F)(F)F)c2)n1`, the Potency is > 11.4 µM in experiment [5], > 46 µM in experiment [8], > 9.22 µM in experiment [9] and 2.51 µM (active) in experiment [13]. Further, the activity change, negative = inhibition was 11.9% in experiment [6] and 3.36% [at 11.4 µM] in experiment [10]. Also, the result in experiment [7] was inactive. The Potency entry in [11], in [1], in experiment [2], in experiment [3] and in experiment [4] was “inactive” in each case. Moreover, the activity change, positive = activation in experiment [12] is -31.2% [at 11.4 µM].
On to `CCCCOC(=O)C1=C(C)Nc2nnnn2C1c1ccccc1Cl` (stereo not drawn), for which the Potency entry in experiment [1], in experiment [2], in experiment [3] and in experiment [4] was “inactive” throughout.
Turning to `COc1ccc(OC)c(NC(=O)c2nc(S(=O)(=O)Cc3ccccc3)ncc2Cl)c1`, the Potency entry in [1], in experiment [2] and in experiment [14] was “inactive” each time.
Consider `O=C(COC(=O)c1cccc(NS(=O)(=O)c2ccc(F)c(F)c2)c1)NC(=O)NC1CCCC1`, for which the Potency result in experiment [1], in experiment [2], in experiment [3] and in [4] was “inactive” throughout.
Take `Cc1ccc(C)c(S(=O)(=O)N2CCN(C(=O)/C=C/c3ccco3)CC2)c1`: the Potency entry in [1], in experiment [2], in experiment [3] and in experiment [4] was “inactive” in each case.
In the case of `CC(C)=CCc1c2c(c3occ(-c4ccc(O)cc4)c(=O)c3c1O)C=CC(C)(C)O2`, the compound was classed as inactive in experiment [12]. The Potency result in [15], in experiment [16], in [1], in experiment [2] and in [3] was “inactive” in each case.
Take `NC(CSC(c1ccccc1)(c1ccccc1)c1cccc2ccccc12)C(=O)O` (stereo not drawn): the Potency entry in experiment [1] and in experiment [3] was “inactive” in each case. In addition, the activation in experiment [2] is -1.78% [at 17.1 µM, percent relative to cAMP agonist control]; in experiment [4], 5.6% [at 30.8 µM].
As to `CC(C)CCNC(=O)c1onc(CSc2ccccn2)c1C(=O)NCCC(C)C`, the Potency entry in experiment [1], in [2], in experiment [3] and in [4] was “inactive” each time.
`CC(C)(C)NC(=O)NC(=O)CN1CCN(S(=O)(=O)c2ccc3c(c2)CCCC3)CC1`: the Potency entry in [1] and in experiment [3] was “inactive” in each case. For the same compound, the activation in [2] is -5.51% [at 17.1 µM, percent relative to cAMP agonist control]; in experiment [4], 6.75% [at 30.8 µM].
Turning to `O=C(c1cc(C(F)(F)F)cc(C(F)(F)F)c1)N1CCC2(CCCN(c3ncccn3)C2)CC1`, the Potency is > 11.4 µM in [5], 31.6 µM (active) in experiment [17], > 46 µM in [9] and 44.1 µM (active) in experiment [3]. For the same compound, the activity change, negative = inhibition in experiment [6] was -18.2%. Further, the result in [7] and in experiment [12] was inactive. Also, the Potency entry in experiment [10], in experiment [11], in [1] and in experiment [2] was “inactive” each time.
As for `O=C(Cc1c(Sc2ccccc2)c2ccccc2n1Cc1ccccc1)NCCO`, the Potency entry in [1], in experiment [2] and in experiment [14] was “inactive” in each case.
As for `COCCCNC(=O)c1ccc2c3c(onc13)-c1ccccc1C2=O`, the Potency result in experiment [1], in [2] and in [14] was “inactive” in each case.
As to `COc1ccc(N2C(=O)Cc3cc(OC)c(OC)cc3C2c2ccc(F)cc2)cc1` (stereo not drawn), the Potency result in experiment [1], in experiment [2], in experiment [3] and in [4] was “inactive” throughout.
`COc1cccc(S(=O)(=O)Nc2ccc3c(c2)[C@@H]2C[C@@H](CC(=O)NCc4ccc(Cl)cc4)O[C@@H](CO)[C@@H]2O3)c1`: the Potency result in experiment [1], in [2], in experiment [3] and in experiment [4] was “inactive” throughout.
